{"source": "the supplement of paper PMC12636033", "note": "± gives the standard deviation of the averaged measurements. In all, about 33,000 sequences were measured (“E-score (rank enrichment, -0.5 to 0.5)”: median about -0.0043, highest 2% from about 0.24 on). Many of the other results were omitted from the sample, so the highest values are more common in it than they were."}
{"system": "2Sp-muMax20 (muMax20 with two 2,6-bis(methyl)pyridine Cys staples)", "assay": "PBM 8-mer E-score (E-score (rank enrichment, -0.5 to 0.5)); higher = stronger preferential binding", "protocol": "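Protein binding microarray (universal PBM chip covering all 10-mers in fixed probe flanks) with chemically synthesized human Max(13-93) bHLH-LZ analogs (not full-length Max) bearing noncanonical residues (hArg, Tha, Aib, Nle at 65) and aromatic Cys staples. Read-out per 8-mer (and its reverse complement): E-score (rank-based enrichment, -0.5 to 0.5) and Z-score of median probe intensity.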"}
{"sequence": "CGCGAGGC", "PBM 8-mer E-score": "-0.0315 ± 0.0085"}
{"sequence": "ATAAATAT", "PBM 8-mer E-score": "0.263 ± 0.021"}
{"sequence": "ACTCTCTA", "PBM 8-mer E-score": "0.158 ± 0.0044"}
{"sequence": "GATGATTA", "PBM 8-mer E-score": "0.103 ± 0.0017"}
{"sequence": "AATTATAG", "PBM 8-mer E-score": "0.148 ± 0.082"}
{"sequence": "GCGCGCAC", "PBM 8-mer E-score": "0.203 ± 0.035"}
{"sequence": "ACTATATA", "PBM 8-mer E-score": "0.254 ± 0.018"}
{"sequence": "ATACGTAT", "PBM 8-mer E-score": "0.339 ± 0.022"}
{"sequence": "TGTGCAAA", "PBM 8-mer E-score": "-0.0258 ± 0.033"}
{"sequence": "ACGTGACC", "PBM 8-mer E-score": "0.149 ± 0.063"}
{"sequence": "GCCCACCA", "PBM 8-mer E-score": "0.078 ± 0.038"}
{"sequence": "CATGATAA", "PBM 8-mer E-score": "0.267 ± 0.065"}
{"sequence": "ATTCGTTG", "PBM 8-mer E-score": "-0.0514 ± 0.066"}
{"sequence": "ACCTCTGC", "PBM 8-mer E-score": "-0.0962 ± 0.11"}
{"sequence": "CCCTGGGA", "PBM 8-mer E-score": "-0.29 ± 0.01"}
{"sequence": "CTGCATTA", "PBM 8-mer E-score": "0.107 ± 0.025"}
{"sequence": "GATTCCCA", "PBM 8-mer E-score": "0.0167 ± 0.092"}
{"sequence": "GGATGACA", "PBM 8-mer E-score": "-0.0339 ± 0.094"}
{"sequence": "ATTAATAC", "PBM 8-mer E-score": "0.256 ± 0.1"}
{"sequence": "GAAACATA", "PBM 8-mer E-score": "0.254 ± 0.015"}
{"sequence": "CATATTGC", "PBM 8-mer E-score": "0.164 ± 0.033"}
{"sequence": "AGACTCAA", "PBM 8-mer E-score": "-0.111 ± 0.022"}
{"sequence": "AGCTGGGA", "PBM 8-mer E-score": "-0.08 ± 0.019"}
{"sequence": "CTACATTC", "PBM 8-mer E-score": "0.0778 ± 0.03"}
{"sequence": "GCCACGGC", "PBM 8-mer E-score": "-0.219 ± 0.036"}
{"sequence": "ACTCGGGC", "PBM 8-mer E-score": "-0.209 ± 0.095"}
{"sequence": "ATAATACC", "PBM 8-mer E-score": "0.209 ± 0.033"}
{"sequence": "GTCCACCA", "PBM 8-mer E-score": "-0.0165 ± 0.0032"}
{"sequence": "CTGTACAA", "PBM 8-mer E-score": "0.0666 ± 0.029"}
{"sequence": "AGTCACGC", "PBM 8-mer E-score": "0.26 ± 0.037"}
{"sequence": "GTAACAAC", "PBM 8-mer E-score": "0.00768 ± 0.059"}
{"sequence": "AGACCCCA", "PBM 8-mer E-score": "0.284 ± 0.052"}
{"sequence": "CACATCTA", "PBM 8-mer E-score": "0.258 ± 0.014"}
{"sequence": "CACATTAG", "PBM 8-mer E-score": "0.00777 ± 0.035"}
{"sequence": "AATCGCAG", "PBM 8-mer E-score": "0.142 ± 0.046"}
{"sequence": "CAACCCCA", "PBM 8-mer E-score": "0.264 ± 0.035"}
{"sequence": "ACTGAGGG", "PBM 8-mer E-score": "-0.0464 ± 0.034"}
{"sequence": "CCTCTTAA", "PBM 8-mer E-score": "0.0544 ± 0.11"}
{"sequence": "CCATGTAA", "PBM 8-mer E-score": "0.122 ± 0.09"}
{"sequence": "ATCACATA", "PBM 8-mer E-score": "0.187 ± 0.0085"}
{"sequence": "ATAGCATA", "PBM 8-mer E-score": "0.204 ± 0.038"}
{"sequence": "ATTTAAAC", "PBM 8-mer E-score": "0.329 ± 0.047"}
{"sequence": "AATACAAT", "PBM 8-mer E-score": "0.0568 ± 0.04"}
{"sequence": "ATAAGGAC", "PBM 8-mer E-score": "0.0211 ± 0.092"}
{"sequence": "CCTATTAA", "PBM 8-mer E-score": "0.154 ± 0.024"}
{"sequence": "AACACGTA", "PBM 8-mer E-score": "0.0789 ± 0.055"}
{"sequence": "CATACTAG", "PBM 8-mer E-score": "0.243 ± 0.0018"}
{"sequence": "CCCAGGTA", "PBM 8-mer E-score": "-0.0104 ± 0.052"}
{"sequence": "CTCAACTC", "PBM 8-mer E-score": "0.0172 ± 0.017"}
{"sequence": "TTAGTCAA", "PBM 8-mer E-score": "-0.0593 ± 0.046"}
{"sequence": "CGGTTCCC", "PBM 8-mer E-score": "-0.179 ± 0.095"}
{"sequence": "AACAATTC", "PBM 8-mer E-score": "0.166 ± 0.067"}
{"sequence": "GCAGATAC", "PBM 8-mer E-score": "0.04 ± 0.079"}
{"sequence": "GTATTCTA", "PBM 8-mer E-score": "0.134 ± 0.021"}
{"sequence": "AGATTGGG", "PBM 8-mer E-score": "0.236 ± 0.005"}
{"sequence": "GGAGGGGA", "PBM 8-mer E-score": "0.244 ± 0.028"}
{"sequence": "AGCACGTG", "PBM 8-mer E-score": "0.4333 ± 0.0023"}
{"sequence": "CATGCGCA", "PBM 8-mer E-score": "0.109 ± 0.18"}
{"sequence": "GATATATC", "PBM 8-mer E-score": "0.102 ± 0.037"}
{"sequence": "GCGCAAAC", "PBM 8-mer E-score": "0.11 ± 0.026"}
{"sequence": "CCTTCACA", "PBM 8-mer E-score": "0.256 ± 0.018"}
{"sequence": "CCCCGCCG", "PBM 8-mer E-score": "0.131 ± 0.011"}
{"sequence": "AATGCATG", "PBM 8-mer E-score": "0.233 ± 0.038"}
{"sequence": "CGAATTGA", "PBM 8-mer E-score": "0.141 ± 0.014"}
{"sequence": "TCCCATAA", "PBM 8-mer E-score": "0.0959 ± 0.053"}
{"sequence": "ATATCAGC", "PBM 8-mer E-score": "0.0631 ± 0.073"}
{"sequence": "TAATATGA", "PBM 8-mer E-score": "0.135 ± 0.072"}
{"sequence": "GAAGTGTA", "PBM 8-mer E-score": "-0.0146 ± 0.06"}
{"sequence": "ATGGGGAA", "PBM 8-mer E-score": "0.266 ± 0.018"}
{"sequence": "ATTTTGTG", "PBM 8-mer E-score": "0.0633 ± 0.081"}
{"sequence": "AATTATCT", "PBM 8-mer E-score": "0.235 ± 0.023"}
{"sequence": "ACGTGTAA", "PBM 8-mer E-score": "0.173 ± 0.072"}
{"sequence": "GAGCATGA", "PBM 8-mer E-score": "0.154 ± 0.055"}
{"sequence": "CACATATG", "PBM 8-mer E-score": "0.112 ± 0.013"}
{"sequence": "AGTAGAAA", "PBM 8-mer E-score": "0.142 ± 0.006"}
{"sequence": "ACCAAATG", "PBM 8-mer E-score": "-0.043 ± 0.09"}
{"sequence": "CAAACGGC", "PBM 8-mer E-score": "-0.18938 ± 4.9e-05"}
{"sequence": "ACCATTCT", "PBM 8-mer E-score": "0.0547 ± 0.046"}
{"sequence": "GCGCATCA", "PBM 8-mer E-score": "0.0862 ± 0.011"}
{"sequence": "AATACTTA", "PBM 8-mer E-score": "0.05682 ± 0.00026"}
{"sequence": "ATATACTC", "PBM 8-mer E-score": "0.0166 ± 0.11"}
{"sequence": "CTTATATA", "PBM 8-mer E-score": "0.166 ± 0.073"}
{"sequence": "CGAATGCG", "PBM 8-mer E-score": "0.0188 ± 0.013"}
{"sequence": "GTTATAAA", "PBM 8-mer E-score": "0.154 ± 0.051"}
{"sequence": "CGTAACGA", "PBM 8-mer E-score": "0.0392 ± 0.11"}
{"sequence": "AGTTCACA", "PBM 8-mer E-score": "0.0105 ± 0.0032"}
